These results are taken from ChEMBL document CHEMBL1201862, “PubChem BioAssay data set” (2004).

Hit rate of the full screen: of about 400,000 compounds, about 1,900 (0.47%) were called active. About 14% were inconclusive and are not listed. How the calls were made is not given here. The entries come from a sample that favours actives as a whole.

Ataxin-2 (Homo sapiens), sequence (Q99700 whole entry): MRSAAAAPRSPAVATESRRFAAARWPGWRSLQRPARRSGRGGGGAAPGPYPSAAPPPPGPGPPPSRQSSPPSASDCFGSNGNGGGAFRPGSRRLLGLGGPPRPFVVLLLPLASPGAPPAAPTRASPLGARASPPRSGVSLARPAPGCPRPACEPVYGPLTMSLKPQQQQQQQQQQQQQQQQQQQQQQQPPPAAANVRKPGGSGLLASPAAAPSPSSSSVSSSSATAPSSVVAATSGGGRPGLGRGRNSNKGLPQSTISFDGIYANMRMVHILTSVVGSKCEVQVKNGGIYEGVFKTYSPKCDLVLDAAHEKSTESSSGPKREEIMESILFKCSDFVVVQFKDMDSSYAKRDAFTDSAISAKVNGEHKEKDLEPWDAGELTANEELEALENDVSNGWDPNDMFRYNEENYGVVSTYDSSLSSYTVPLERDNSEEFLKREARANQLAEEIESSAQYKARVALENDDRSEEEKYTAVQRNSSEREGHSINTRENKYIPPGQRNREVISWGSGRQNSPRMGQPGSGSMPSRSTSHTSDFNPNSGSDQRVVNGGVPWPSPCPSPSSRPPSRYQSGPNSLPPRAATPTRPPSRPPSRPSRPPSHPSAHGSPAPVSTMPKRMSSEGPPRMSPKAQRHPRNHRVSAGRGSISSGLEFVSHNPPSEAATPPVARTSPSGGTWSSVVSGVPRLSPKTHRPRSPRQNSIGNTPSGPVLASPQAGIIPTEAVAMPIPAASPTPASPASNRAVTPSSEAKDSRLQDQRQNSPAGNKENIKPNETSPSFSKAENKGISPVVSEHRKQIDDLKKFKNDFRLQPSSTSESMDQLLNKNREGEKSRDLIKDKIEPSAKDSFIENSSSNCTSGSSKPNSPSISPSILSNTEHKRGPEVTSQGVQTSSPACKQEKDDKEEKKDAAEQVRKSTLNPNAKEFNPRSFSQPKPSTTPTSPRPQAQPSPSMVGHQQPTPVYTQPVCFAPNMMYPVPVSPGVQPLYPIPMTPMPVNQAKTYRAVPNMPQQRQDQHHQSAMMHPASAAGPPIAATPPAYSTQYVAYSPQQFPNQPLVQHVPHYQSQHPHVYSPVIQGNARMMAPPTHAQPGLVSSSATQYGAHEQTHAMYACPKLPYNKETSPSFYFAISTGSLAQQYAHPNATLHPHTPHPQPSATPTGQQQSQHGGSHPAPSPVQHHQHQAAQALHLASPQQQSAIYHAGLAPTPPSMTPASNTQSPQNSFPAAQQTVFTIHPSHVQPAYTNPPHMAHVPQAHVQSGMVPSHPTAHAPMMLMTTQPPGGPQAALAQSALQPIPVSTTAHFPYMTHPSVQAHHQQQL

This assay addresses Ataxin-2 (Homo sapiens) (UniProt Q99700). Briefly: qHTS for Inhibitors of ATXN expression. The class given is functional. (In qHTS, concentration-response curves come from the screen itself.)
With `CC[C@@]1(O)C(=O)OCc2c1cc1n(c2=O)Cc2cc3c(NC(=O)CN)cccc3nc2-1`, the Potency entry is “inactive”.
Consider `N=C(N)N/N=C/c1ccc(N(c2ccccc2)c2ccccc2)cc1`, for which the Potency entry is “inactive”.
In the case of `Cn1c(=O)oc2cc(NC(=O)CCl)ccc21` it was 31.6 µM (active); in that of `COCCCNC(=O)c1c(NC(=O)c2ccccc2Cl)n(Cc2ccccc2)c2nc3ccccc3nc12`, “inactive”.
Regarding `Cc1cc(/C=C2\C(=O)NC(=O)N(Cc3ccccc3Cl)C2=O)c(C)n1-c1ccc(C(=O)O)cc1`, the Potency entry was “inactive”.
In the case of `O=C(c1ccccc1)C(CN1CCCC1)c1ccccc1` (stereo unspecified) it was 25.1 µM (active).
As to `CCCCCn1c(=O)c(C(=O)NCc2ccccc2Cl)c(O)c2ccccc21`, the Potency entry is “inactive”.
Consider `CCCCCN1C(=O)c2cc(OC)ccc2[C@@]2(C(=O)OCC)Cc3cc(OC)ccc3[C@@H]12`, for which the Potency was 11.2 µM (active).
As to `COCCOC(=O)c1c(N)n(Cc2ccco2)c2nc3ccccc3nc12`, the Potency entry is “inactive”.
Take `CN(C)c1ccc(C=C2C(=O)NC(=S)NC2=O)cc1`: the Potency is 44.7 µM (active).
For the compound `COCCCNC(=O)c1c(N)n(Cc2ccco2)c2nc3ccccc3nc12`, the Potency entry is “inactive”.
In the case of `CCCCn1c(N)c(C(=O)OCCOC)c2nc3ccccc3nc21` it was “inactive”; in that of `CCOC(=O)c1c(N)n(Cc2ccco2)c2nc3ccccc3nc12`, “inactive”; in that of `O=C1NC(=O)N(CCc2ccccc2)C(=O)/C1=C(O)/C=C/c1c[nH]c2ccccc12`, “inactive”.
For `C#CCN1C(=O)S/C(=C\c2ccc(N3CCOCC3)cc2C)C1=O`, the Potency result is “inactive”.
Turning to `CN1C(=O)C(=CNCCN2CCOCC2)C(=O)N(C)C1=S`, the Potency result was “inactive”.
As to `COc1cccc(-c2nc3cc4c(cc3cc2CN(C(=O)c2cccs2)C2CC2)CCC4)c1OC`, the Potency was 35.5 µM (active).
Turning to `O=[N+]([O-])/C=C/c1c(Cl)cccc1Cl`, the Potency was 4.74 µM (active).
Take `COc1ccc2c3c([nH]c2c1)C(C)=NCC3`: the Potency result is “inactive”.
In the case of `COc1cccc(C(=O)NCc2nc(-c3cccc(NC(=O)c4ccoc4C)c3)oc2C)c1OC` it was 28.2 µM (active).
As for `COc1ccc(C(c2nnnn2-c2ccc(OC)cc2)N2CCC3(CC2)C(=O)NCN3c2ccccc2)cc1` (stereo unspecified), the Potency is 35.5 µM (active).
For the compound `O=C1NC(=S)N(c2ccc(F)cc2)C(=O)/C1=C\c1ccoc1`, the Potency entry was “inactive”.
In the case of `CCC(C)NC(=O)c1c(N)n(CC2CCCO2)c2nc3ccccc3nc12` (stereo unspecified) it was “inactive”; in that of `COC1CCC(OC2CC(C3(C)CCC4(CC(O)C(C)C(C(C)/C=C(\C)C(=O)C(C)CC(C)C(=O)O)O4)O3)OC3(OC(C4OC(O)(CO)C(C)CC4C)CC3C)C2C)OC1C` (stereo unspecified), 0.562 µM (active); in that of `C=C1C(=O)O[C@@H]2C[C@@H](C)[C@@H]3C=CC(=O)[C@@]3(C)[C@@H](OC(=O)CC(=O)O[C@H]3[C@@H]4C(=C)C(=O)O[C@@H]4C[C@@H](C)[C@@H]4C=CC(=O)[C@]43C)[C@H]12`, 0.562 µM (active).
Turning to `CC(C)(C)n1nnnc1C(c1cccc2ccccc12)N1CCC2(CC1)C(=O)NCN2c1ccccc1` (stereo unspecified), the Potency was 39.8 µM (active).
In the case of `CCOc1ccc(N/C=C2/C(=O)NC(=S)N(Cc3ccccc3)C2=O)cc1`, the Potency result is “inactive”.
With `CC(C)OCCCNC(=O)c1c(N)n(CC2CCCO2)c2nc3ccccc3nc12` (stereo unspecified), the Potency entry is “inactive”.
In the case of `CC(C)(C)n1nnnc1C(c1cc2ccccc2o1)N1CCC2(CC1)C(=O)NCN2c1ccccc1` (stereo unspecified) it was 39.8 µM (active); in that of `NS(=O)(=O)c1ccc(NC=C2C(=O)N(C3CCCCC3)C(=O)N(C3CCCCC3)C2=O)cc1`, 39.8 µM (active); in that of `CCCCCC[C@H]1C(=O)O[C@H](C)[C@H](NC(=O)c2cccc(NC=O)c2O)C(=O)O[C@@H](C)[C@H]1OC(=O)CC(C)C`, “inactive”.
`O=C1NCN(c2ccccc2)C12CCN(C(c1cc3ccccc3o1)c1nnnn1Cc1ccccc1)CC2` (stereo unspecified): the Potency is 39.8 µM (active).
For `Cc1cc(=O)oc2cc(OCC(=O)N3CCN(C(C)c4ccccc4)CC3)c(Cl)cc12` (stereo unspecified), the Potency entry was “inactive”.
Turning to `O=C1NC(=S)N(c2ccccc2F)C(=O)/C1=C\c1cccs1`, the Potency was 31.6 µM (active).
With `Cc1ccc(N2C(=O)/C(=C/NCc3ccccn3)C(=O)NC2=S)cc1`, the Potency result was “inactive”.
For the compound `CNCCC(Oc1ccc(C(F)(F)F)cc1)c1ccccc1` (stereo unspecified), the Potency was 31.6 µM (active).
Turning to `Cc1cccc(C)c1-n1nnnc1C(c1cccs1)N1CCC2(CC1)C(=O)NCN2c1ccccc1` (stereo unspecified), the Potency was 31.6 µM (active).
As to `COCCNC(=O)c1c(NC(=O)c2ccco2)n(Cc2ccccc2)c2nc3ccccc3nc12`, the Potency result is “inactive”.
Regarding `COCCCn1c(=O)/c(=C\c2ccccc2OC(F)F)s/c1=C(/C#N)C(=O)NCCOC`, the Potency entry was “inactive”.
On to `O=C1NC(=O)C(=Cc2ccc(-c3ccccc3[N+](=O)[O-])o2)C(=O)N1`, for which the Potency result was “inactive”.
On to `Cc1cccc(C)c1-n1nnnc1C(c1ccnc2ccccc12)N1CCC2(CC1)C(=O)NCN2c1ccccc1` (stereo unspecified), for which the Potency is 39.8 µM (active).
With `Nc1ccc2c(c1)Cc1cc([N+](=O)[O-])ccc1-2`, the Potency entry is “inactive”.
As to `COc1cc2c3c(c1OC)Oc1ccc(cc1)C[C@H]1c4c(cc(OC)c(OC)c4Oc4ccc(cc4)C[C@@H]3N(C)CC2)CCN1C`, the Potency is 15.8 µM (active).
As to `CN(C)c1ccc(/C=C/C=C2/C(=O)NC(=O)N(c3ccccc3)C2=O)cc1`, the Potency is 15 µM (active).
Regarding `CCOC(=O)[C@]12Cc3cc(OC)ccc3[C@H]1N(CCC(=O)OC)C(=O)c1cc(OC)ccc12`, the Potency is 28.2 µM (active).
In the case of `Cc1cc(C)cc(N2C(=O)NC(=O)/C(=C/c3cccn3-c3ccc(Cl)cc3)C2=O)c1`, the Potency is 39.8 µM (active).
In the case of `O=c1ccc2cc(O[C@@H]3O[C@H](CO)[C@@H](O)[C@H](O)[C@H]3O)c(O)cc2o1` it was “inactive”; in that of `CCC1C(=O)OCC1Cc1cncn1C` (stereo unspecified), “inactive”.
`Ic1ccccc1CNC1C2CCN(CC2)C1C(c1ccccc1)c1ccccc1` (stereo unspecified): the Potency is 15.8 µM (active).
As for `Cc1cccc(-c2noc(-c3ccc4c(c3)OCO4)n2)c1`, the Potency result was “inactive”.
As to `COc1ccc2[nH]c(C)c(CCNCc3cn(C)c4ccccc34)c2c1`, the Potency is 17.8 µM (active).
With `C=C1C(=O)O[C@@H]2C[C@@H](C)[C@H]3C=CC(=O)[C@]3(O)C[C@@H]12`, the Potency was 22.4 µM (active).
Consider `CCC(C(=O)Nc1ccc(Cl)cc1)N1CCCC1=O` (stereo unspecified), for which the Potency entry is “inactive”.
For `NC(=O)c1cn(C2OC(CO)C(O)C2O)c2ncnc(N)c12` (stereo unspecified), the Potency was 0.316 µM (active).
In the case of `Cc1cccc(OP(N)(=O)Oc2cccc(C)c2)c1`, the Potency result was “inactive”.
In the case of `Cc1oc(-c2ccccc2Cl)nc1CN1C(=O)CN=C(c2ccccc2)c2cc(Cl)ccc21` it was 44.7 µM (active).
